# Laboratory results as given in ChEMBL document CHEMBL3988442, “University of Dundee, Small-Polar-MMV Screening Library” (2021).
# For some assays here: Measured potencies and affinities stand elsewhere.
# How the values were obtained:
# Design in all cases: scale not given: direction of the effect not stated beside the values
# [1] = molecular target: Protein translocase subunit SecA (Escherichia coli (strain K12)) (UniProt P10408); assay: Assay to Identify E. coli SecA ATPase Inhibitors; assay type: functional; conditions: 30 µM
# [2] = molecular target: T1, Ubiquitin-activating enzyme e1, putative (Leishmania donovani (strain BPK282A1)) (UniProt E9BSI1); assay: Leishmania donovani Ubiquitin Activating Enzyme (LdE1); assay type: functional; conditions: 30 µM
# T1 sequence (whole entry): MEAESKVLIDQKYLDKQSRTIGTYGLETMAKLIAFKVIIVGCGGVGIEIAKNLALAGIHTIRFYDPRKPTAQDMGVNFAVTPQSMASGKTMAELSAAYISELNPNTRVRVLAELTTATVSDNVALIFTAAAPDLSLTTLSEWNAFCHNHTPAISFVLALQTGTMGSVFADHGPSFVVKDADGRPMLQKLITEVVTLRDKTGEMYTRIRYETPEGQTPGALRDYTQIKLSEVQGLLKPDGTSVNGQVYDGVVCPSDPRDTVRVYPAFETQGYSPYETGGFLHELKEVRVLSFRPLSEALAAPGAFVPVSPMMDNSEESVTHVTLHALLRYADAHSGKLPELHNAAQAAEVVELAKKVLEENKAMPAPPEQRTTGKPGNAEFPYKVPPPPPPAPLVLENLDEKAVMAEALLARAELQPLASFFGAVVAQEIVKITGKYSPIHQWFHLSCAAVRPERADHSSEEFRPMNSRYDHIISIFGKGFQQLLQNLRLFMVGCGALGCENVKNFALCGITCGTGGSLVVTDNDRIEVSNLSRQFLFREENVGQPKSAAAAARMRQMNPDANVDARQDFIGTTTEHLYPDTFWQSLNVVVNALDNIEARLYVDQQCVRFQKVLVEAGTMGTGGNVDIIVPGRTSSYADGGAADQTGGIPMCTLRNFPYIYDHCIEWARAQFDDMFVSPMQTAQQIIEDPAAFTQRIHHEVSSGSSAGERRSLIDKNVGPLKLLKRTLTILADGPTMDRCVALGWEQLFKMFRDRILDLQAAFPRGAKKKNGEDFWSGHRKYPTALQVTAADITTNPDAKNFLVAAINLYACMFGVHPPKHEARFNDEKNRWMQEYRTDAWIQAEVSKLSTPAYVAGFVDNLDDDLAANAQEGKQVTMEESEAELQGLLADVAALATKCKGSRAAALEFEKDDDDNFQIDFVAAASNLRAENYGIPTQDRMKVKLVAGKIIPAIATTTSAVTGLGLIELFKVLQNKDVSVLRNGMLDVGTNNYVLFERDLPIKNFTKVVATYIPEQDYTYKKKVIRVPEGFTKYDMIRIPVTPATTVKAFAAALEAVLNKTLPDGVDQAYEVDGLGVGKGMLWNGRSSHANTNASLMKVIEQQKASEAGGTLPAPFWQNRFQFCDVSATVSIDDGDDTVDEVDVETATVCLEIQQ
# [3] = molecular target: AMP-activated protein kinase, AMPK (Homo sapiens) (UniProt P54646+O43741+P54619+Q9UGJ0+Q9Y478+Q13131+Q9UGI9); assay: AMP-dependent Kinase enzyme assay. An in vitro enzyme assay that detects ADP turnover that is directly proportional to AMPK activity. This uses naive AMPK that is activated during the assay with MK-8722; assay type: functional; conditions: 30 µM
# [4] = molecular target: Sialic acid-binding Ig-like lectin 9 (Homo sapiens) (UniProt Q9Y336); assay: Hs-Siglec9 ALPHAscreen SOP 20170721; conditions: 10 µM
# Trypanosoma cruzi = assay: Trypanosoma cruzi phosphomannomutase and mannose-1-phosphate guanylyltransferase assay; assay type: functional; conditions: 10 µM
# [5] = molecular target: T2, Arginase-2, mitochondrial (Homo sapiens) (UniProt P78540); assay: in vitro enzyme assay to detect the production of urea directly proportional to the activity of Arginase II; assay type: functional; conditions: 33.3 µM; note: in the data most compounds retested in dose-response had high values
# T2 sequence (whole entry): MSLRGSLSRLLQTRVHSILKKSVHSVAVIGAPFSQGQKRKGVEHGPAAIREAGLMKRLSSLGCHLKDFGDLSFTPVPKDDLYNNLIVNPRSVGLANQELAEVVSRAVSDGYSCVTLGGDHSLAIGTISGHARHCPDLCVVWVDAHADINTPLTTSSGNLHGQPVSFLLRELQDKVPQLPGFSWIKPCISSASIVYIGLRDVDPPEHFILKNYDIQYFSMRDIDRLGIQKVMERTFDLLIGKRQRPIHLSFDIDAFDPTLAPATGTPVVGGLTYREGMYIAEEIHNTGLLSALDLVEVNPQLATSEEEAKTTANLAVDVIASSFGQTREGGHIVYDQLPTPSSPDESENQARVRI
# [6] = molecular target: T3, Proteasome subunit beta (Trypanosoma cruzi) (UniProt O96673); assay: Trypanosoma cruzi proteasome chymotrypsin-like activity (TcProtChymo) assay.; note: in the data most compounds retested in dose-response had high values; assay type: functional; conditions: 9.37 µM
# T3 sequence (whole entry): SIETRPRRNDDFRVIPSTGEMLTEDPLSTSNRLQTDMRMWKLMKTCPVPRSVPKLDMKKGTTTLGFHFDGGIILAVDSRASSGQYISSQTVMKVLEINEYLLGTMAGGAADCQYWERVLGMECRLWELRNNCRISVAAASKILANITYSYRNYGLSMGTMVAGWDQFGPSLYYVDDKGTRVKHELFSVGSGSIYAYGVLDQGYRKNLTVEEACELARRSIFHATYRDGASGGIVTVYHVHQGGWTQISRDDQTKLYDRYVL
# Homo sapiens = species on record: Homo sapiens; assay: To identify inhibition of the IFN signalling (Jak-Stat) pathway via expression of an eGFP reporter gene under the control of an IFN-stimulated response element (ISRE) containing MxA promoter.; assay type: functional; conditions: 30 µM
# [7] = molecular target: T4, Tyrosyl-tRNA synthetase, putative (Trypanosoma cruzi (strain CL Brener)) (UniProt Q4DSP6); assay: Trypanosoma cruzi tyrosyl tRNA synthetase (TcYRS) _High Tyrosine SOP; assay type: functional; conditions: 30 µM; note: in the data most compounds retested in dose-response had high values
# T4 sequence (whole entry): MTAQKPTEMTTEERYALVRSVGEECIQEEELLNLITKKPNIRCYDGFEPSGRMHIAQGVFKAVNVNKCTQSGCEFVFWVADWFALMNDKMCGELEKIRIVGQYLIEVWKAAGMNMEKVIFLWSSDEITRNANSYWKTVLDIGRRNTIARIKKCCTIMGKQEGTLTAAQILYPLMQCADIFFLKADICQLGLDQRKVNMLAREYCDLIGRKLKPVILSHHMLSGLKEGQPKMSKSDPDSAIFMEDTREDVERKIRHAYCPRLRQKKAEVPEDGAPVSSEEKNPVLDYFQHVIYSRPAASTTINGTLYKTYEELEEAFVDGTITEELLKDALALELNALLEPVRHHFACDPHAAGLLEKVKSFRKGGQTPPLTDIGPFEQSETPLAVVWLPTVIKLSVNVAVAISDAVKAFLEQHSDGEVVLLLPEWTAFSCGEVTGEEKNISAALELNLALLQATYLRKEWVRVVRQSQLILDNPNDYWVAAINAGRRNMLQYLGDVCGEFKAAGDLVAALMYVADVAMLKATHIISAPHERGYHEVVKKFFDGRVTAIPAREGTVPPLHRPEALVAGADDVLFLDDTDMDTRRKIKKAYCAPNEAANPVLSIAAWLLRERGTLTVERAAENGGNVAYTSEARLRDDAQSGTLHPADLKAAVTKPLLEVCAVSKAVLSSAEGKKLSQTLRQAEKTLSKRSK
# [8] = molecular target: T4, Tyrosyl-tRNA synthetase, putative (Trypanosoma cruzi (strain CL Brener)); assay: Trypanosoma cruzi tyrosyl tRNA synthetase (TcYRS) SOP; assay type: functional; conditions: 30 µM
# [9] = molecular target: Chromo domain-containing protein 1 (Saccharomyces cerevisiae (strain ATCC 204508 / S288c) (Baker's yeast)) (UniProt P32657); assay: ScCHD-1 Enzyme Inhibition Assay; assay type: functional; conditions: 30 µM; note: in the data most compounds retested in dose-response had high values
# Sequence of Chromo domain-containing protein 1 (Saccharomyces cerevisiae (strain ATCC 204508 / S288c) (Baker's yeast)) (P32657 whole entry, the tested form may be a part): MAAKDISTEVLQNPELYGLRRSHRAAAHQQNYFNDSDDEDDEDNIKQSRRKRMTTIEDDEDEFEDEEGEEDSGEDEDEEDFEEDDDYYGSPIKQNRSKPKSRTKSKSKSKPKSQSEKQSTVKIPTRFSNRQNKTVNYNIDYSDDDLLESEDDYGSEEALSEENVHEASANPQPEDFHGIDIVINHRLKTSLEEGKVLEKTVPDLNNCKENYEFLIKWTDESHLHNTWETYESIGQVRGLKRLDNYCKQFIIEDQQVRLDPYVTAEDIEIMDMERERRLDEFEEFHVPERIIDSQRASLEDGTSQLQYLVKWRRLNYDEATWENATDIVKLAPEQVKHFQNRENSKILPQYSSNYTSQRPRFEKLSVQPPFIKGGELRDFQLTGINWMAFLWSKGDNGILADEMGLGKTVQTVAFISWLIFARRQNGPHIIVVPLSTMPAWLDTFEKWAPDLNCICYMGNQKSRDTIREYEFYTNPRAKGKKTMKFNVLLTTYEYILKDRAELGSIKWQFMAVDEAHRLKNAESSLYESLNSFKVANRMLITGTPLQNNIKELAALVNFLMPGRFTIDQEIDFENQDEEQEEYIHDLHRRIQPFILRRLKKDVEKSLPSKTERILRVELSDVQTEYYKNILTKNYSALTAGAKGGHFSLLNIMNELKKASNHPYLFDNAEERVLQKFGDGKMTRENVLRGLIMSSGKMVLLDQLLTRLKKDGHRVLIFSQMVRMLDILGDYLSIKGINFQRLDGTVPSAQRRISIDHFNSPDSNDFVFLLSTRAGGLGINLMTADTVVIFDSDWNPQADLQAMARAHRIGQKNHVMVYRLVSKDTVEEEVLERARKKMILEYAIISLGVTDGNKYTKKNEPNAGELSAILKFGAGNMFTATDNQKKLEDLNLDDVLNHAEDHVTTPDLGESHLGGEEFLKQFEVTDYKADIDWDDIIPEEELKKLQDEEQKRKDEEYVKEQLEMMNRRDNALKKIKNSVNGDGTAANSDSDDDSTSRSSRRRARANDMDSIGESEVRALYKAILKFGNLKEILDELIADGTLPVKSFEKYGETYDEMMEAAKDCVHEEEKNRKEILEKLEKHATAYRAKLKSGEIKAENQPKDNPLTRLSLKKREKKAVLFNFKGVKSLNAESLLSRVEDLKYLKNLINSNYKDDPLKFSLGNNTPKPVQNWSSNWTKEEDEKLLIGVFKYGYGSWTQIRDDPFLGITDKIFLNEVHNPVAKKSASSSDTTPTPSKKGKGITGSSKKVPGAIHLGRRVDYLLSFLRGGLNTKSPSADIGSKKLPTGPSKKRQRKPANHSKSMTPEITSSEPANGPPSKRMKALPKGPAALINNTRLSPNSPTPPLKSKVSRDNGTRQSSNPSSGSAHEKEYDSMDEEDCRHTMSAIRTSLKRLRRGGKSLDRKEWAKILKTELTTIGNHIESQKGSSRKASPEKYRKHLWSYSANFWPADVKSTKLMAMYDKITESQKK
# Sequence of Protein translocase subunit SecA (Escherichia coli (strain K12)) (P10408 whole entry): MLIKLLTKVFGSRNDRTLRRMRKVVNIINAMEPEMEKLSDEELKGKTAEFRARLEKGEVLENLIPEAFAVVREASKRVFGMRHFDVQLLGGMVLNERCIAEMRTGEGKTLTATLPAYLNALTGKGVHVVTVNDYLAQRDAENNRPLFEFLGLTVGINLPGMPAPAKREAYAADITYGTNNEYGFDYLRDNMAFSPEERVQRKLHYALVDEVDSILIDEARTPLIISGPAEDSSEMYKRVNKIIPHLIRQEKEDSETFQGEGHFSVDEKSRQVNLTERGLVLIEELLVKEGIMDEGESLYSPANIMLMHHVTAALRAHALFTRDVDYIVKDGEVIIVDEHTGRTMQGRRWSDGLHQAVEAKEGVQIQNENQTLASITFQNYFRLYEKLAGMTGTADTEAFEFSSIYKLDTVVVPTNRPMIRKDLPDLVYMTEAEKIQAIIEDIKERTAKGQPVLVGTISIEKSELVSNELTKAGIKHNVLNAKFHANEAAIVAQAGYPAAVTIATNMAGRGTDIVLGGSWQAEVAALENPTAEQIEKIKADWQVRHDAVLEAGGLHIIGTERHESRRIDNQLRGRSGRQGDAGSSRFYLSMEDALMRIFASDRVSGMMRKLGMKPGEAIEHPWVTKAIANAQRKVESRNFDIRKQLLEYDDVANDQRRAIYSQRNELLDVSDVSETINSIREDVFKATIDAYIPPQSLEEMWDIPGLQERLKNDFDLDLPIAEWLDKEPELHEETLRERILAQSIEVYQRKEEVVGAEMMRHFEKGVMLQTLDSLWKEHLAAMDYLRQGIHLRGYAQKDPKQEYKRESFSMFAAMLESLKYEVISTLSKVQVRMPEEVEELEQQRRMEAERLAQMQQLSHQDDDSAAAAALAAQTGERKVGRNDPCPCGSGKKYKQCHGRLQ
# Sequence of Sialic acid-binding Ig-like lectin 9 (Homo sapiens) (Q9Y336 whole entry): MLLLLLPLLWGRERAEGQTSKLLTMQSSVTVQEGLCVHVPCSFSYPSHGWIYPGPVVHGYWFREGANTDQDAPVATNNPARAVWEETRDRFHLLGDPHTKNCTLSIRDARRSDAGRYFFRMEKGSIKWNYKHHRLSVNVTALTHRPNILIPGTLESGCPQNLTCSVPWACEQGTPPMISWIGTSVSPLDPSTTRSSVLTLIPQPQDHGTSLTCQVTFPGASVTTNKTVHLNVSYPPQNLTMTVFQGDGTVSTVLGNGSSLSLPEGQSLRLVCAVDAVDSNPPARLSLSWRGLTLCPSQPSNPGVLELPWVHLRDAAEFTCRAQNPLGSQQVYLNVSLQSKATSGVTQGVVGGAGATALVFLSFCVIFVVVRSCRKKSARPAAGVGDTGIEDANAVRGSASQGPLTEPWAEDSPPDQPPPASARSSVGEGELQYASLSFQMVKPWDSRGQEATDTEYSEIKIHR
SMILES,Percent Effect [1] [%],Percent Effect [2] [%],Percent Effect [3] [%],Percent Effect [4] [%],Percent Effect (Trypanosoma cruzi) [%],Percent Effect [5] [%],Percent Effect [6] [%],Percent Effect (Homo sapiens) [%],Percent Effect [7] [%],Percent Effect [8] [%],Percent Effect [9] [%]
Cc1nn(C)c(C)c1NC(=O)CN1CCCC1c1noc(C2CC2)n1 (configuration not stated),2.36,13.7,-14.8,1.88,-0.196,3.64,20.6,-0.924,6.45,12.5,-7.02
O=C([C@@H]1CCO[C@@H]2CCN(Cc3cccnc3)C[C@H]21)N1CCCCO1,-2.75,14.7,2.91,5.02,-1.57,-6.51,11.5,17.3,4.23,7.69,-7.97
O=C(NCc1cccc(F)c1)N1CCC2(CC(=O)N(c3ccsc3)C2)C1 (configuration not stated),-3.47,8.11,-0.642,-0.223,1.95,0.833,15.1,-5.74,9.9,15.8,-4.87
O=C(O)c1cc2c(nc1O)CC(c1cccs1)CC2=O (configuration not stated),-5.09,17.3,-2.58,-0.782,-5.5,-2.64,15.9,-5.05,2.12,-20.5,-9.66
Cc1ccc(N2CC3(COCCN(Cc4nccs4)C3)OCC2=O)s1 (configuration not stated),4.24,7.79,-1.49,-11.2,-7.59,9.68,17.8,8.7,3.17,8.97,-11.1
CCN(CC)c1ccc(-c2nc(-c3cccc(OC)c3OC)no2)cn1,-3.58,8,-0.0158,12.2,6.52,17.2,0.349,10.7,1.64,-8.64,-2.98
Cc1nc(C2CCCN2C(=O)c2cc3c(s2)CCCC3)no1 (configuration not stated),-3.05,0,2.69,3.43,3.95,4.98,3.51,5.26,-0.49,0,5.53
Cc1nc(CN2CCCC(NCCc3ccccc3Cl)C2)no1 (configuration not stated),-4.45,7.59,4.77,11.6,2.36,-1.14,-3.19,-4.21,5.42,8.86,-0.689
O=C(Cn1cc(I)cn1)Nc1cccnc1,-7.8,0,2.58,6.82,1.85,-10.7,16.4,4.4,3.19,7.79,-7.88
CCS(=O)(=O)N1CCC(c2nnc(CN3CCOCC3)n2C)CC1,-3.22,18.7,-2.94,20,3.8,5.73,14.5,3.52,9.29,21,-5.76
CSc1cccc(CN(C)C(=O)C2CC(=O)N(CCN(C)C)C2)c1 (configuration not stated),0.893,10.7,-12.1,4.56,4.38,18.2,18.1,29.9,8.2,16.1,-0.611
Cc1cnc(CN(C)C2CCN(CC(=O)Nc3c(C)n[nH]c3C)C2)o1 (configuration not stated),3.19,20.2,14.2,-1.23,-9.54,6.84,6.63,33.5,5.42,8.86,-4.79
Cc1noc(C)c1CNC(=O)c1ccc(NC2CC2)nc1,-5.61,5.26,-12.2,12.7,7.94,-2.52,-0.0846,3.38,7.39,25.9,-5.7
O=S(=O)(NCC1(O)CCOc2ccccc21)c1cccs1 (configuration not stated),-8.36,0,3.61,-4.67,-3.72,-0.455,5.86,8.26,1.07,5,0.9
CCC1=N[C@@]2(CC[C@@H]3CN(Cc4ccccc4F)C[C@@H]32)C(=O)N1CC,-5.1,0,-2.64,-1.67,-1.17,12.5,18.7,5.93,12.9,18.3,-6.7
CCOc1nnc(CNC2CCCN(c3ccc(C)nn3)C2)s1 (configuration not stated),-2.75,13.5,-13.2,-9.51,6.89,-8.02,15.1,18.7,5.42,23.5,-2.87
CS(=O)(=O)CCC(=O)Nc1cnn(-c2ccccc2Cl)c1,-5.57,13.5,-8,12.3,2.88,-0.185,6.28,6.38,7.92,18.3,-8.04
O=S(=O)(N1CCCCC1)N1CCc2nc(C3CCNCC3)ncc2C1,-2.16,-4.05,0.892,4.08,-1.78,-3.94,12.8,5.01,3.23,1.3,-20.6
Cn1cc(C(=O)N2C[C@@H]3COC[C@]3(COCc3cccnc3)C2)cn1,0.921,13,7.58,1.08,-4.83,11,17.4,3.89,0,8.97,-5.24
CN1CCN(C[C@@H]2OC[C@H]3CN(Cc4cccc(F)c4)CC[C@H]32)CC1,0.931,2.67,4.95,4.78,2.9,-53.9,7.01,-8.27,2.08,2.5,-4.33
Cc1noc([C@@H]2CC[C@@H]3[C@@H](CCN3S(=O)(=O)c3cccnc3)O2)n1,-1.26,5.41,9.76,-4.15,-3.12,1.67,9.89,3.62,6.93,13.4,3.12
CC(=O)Nc1nc(C(=O)N2CCCC2c2noc(C)n2)cs1 (configuration not stated),-6.47,-5.2,10.4,-6.87,-7.12,2.13,-2.2,22.6,-1.94,-17.1,-6.82
